Results as given in the antibiotic and cytotoxicity screens of Wong et al. (2023).
Among all 39,000 compounds or so, about 3,300 (8.5%) were called active. Only a selection was taken, and actives are over-represented in it overall.

system: HepG2; assay: cytotoxicity call (relative viability < 0.9); details: 10 µM

**Q.** `CCCN(C)C[C@@H]1OCCCC[C@@H](C)Oc2ccc(NC(=O)Nc3ccc(F)cc3)cc2C(=O)N([C@H](C)CO)C[C@@H]1C` was tested. Which cytotoxicity call did it give?
**A.** inactive

**Q.** `C[C@@H]1CN([C@@H](C)CO)C(=O)c2cc(NS(=O)(=O)c3ccccc3)ccc2O[C@@H](C)CCCCO[C@H]1CN(C)Cc1ccc(C(=O)O)cc1` was tested. Which cytotoxicity call did it give?
**A.** inactive

**Q.** For `CO[C@@H]1CN(C)C(=O)c2ccc(NS(C)(=O)=O)cc2OC[C@@H](C)N(C(=O)c2ccc3c(c2)OCO3)C[C@@H]1C`, which cytotoxicity call is on record?
**A.** inactive

**Q.** With `C[C@H](CO)N1C[C@H](C)[C@@H](CN(C)S(=O)(=O)c2ccc(Cl)cc2)OCc2cnnn2CCCC1=O` as the compound, how does the cytotoxicity call read?
**A.** inactive

**Q.** How did the cytotoxicity call turn out when `COc1ccc(CN(C)C[C@@H]2OCCCC[C@H](C)Oc3ccc(NC(=O)Nc4c(C)noc4C)cc3C(=O)N([C@@H](C)CO)C[C@H]2C)cc1` was run?
**A.** inactive

**Q.** For `O=C(C[C@H]1C[C@H]2c3cc(NS(=O)(=O)c4ccc(F)cc4)ccc3O[C@H]2[C@@H](CO)O1)NCCc1ccccc1`, which cytotoxicity call is on record?
**A.** inactive

**Q.** How did the cytotoxicity call turn out when `COc1cccc(OCc2ccc(Cn3nc(NC(=O)Nc4c(OC)cccc4OC)c4ccccc43)cc2)c1` was run?
**A.** inactive

**Q.** How did the cytotoxicity call turn out when `COc1ccc(NC(=O)Nc2ccc3c(c2)C(=O)N([C@@H](C)CO)C[C@@H](C)[C@H](CN(C)Cc2ccccc2)OCCCC[C@H](C)O3)cc1` was run?
**A.** active

**Q.** `C=C1c2cccc(O)c2C(=O)[C@@H]2C(=O)[C@]3(O)C(=O)[C@@H](C(N)=O)C(=O)[C@@H](N(C)C)[C@@H]3[C@@H](O)[C@H]12` was tested. Which cytotoxicity call did it give?
**A.** inactive

**Q.** Which cytotoxicity call does the source give for `C/C=C/c1ccc2c(c1)O[C@@H](CN(C)S(=O)(=O)c1ccccc1OC)[C@H](C)CN([C@@H](C)CO)S2(=O)=O` here?
**A.** inactive

**Q.** Which cytotoxicity call does the source give for `CN1CCN(C(=O)C[C@@H]2CC[C@@H]3[C@@H](COc4ccc(NC(=O)c5cscn5)cc4C(=O)N3C)O2)CC1` here?
**A.** inactive

**Q.** `COc1ccccc1CN1C(=O)c2ccccc2[C@](Cc2ccccc2I)(C(=O)NC2CC2)[C@@H]1c1ccc(CO)cc1` was tested. Which cytotoxicity call did it give?
**A.** active

**Q.** `COC(=O)CCC(C)C1CCC2C3C(O)CC4CC(O)CCC4(C)C3CC(O)C12C` (configuration not stated) was tested. Which cytotoxicity call did it give?
**A.** active

**Q.** With `COc1ccc(S(=O)(=O)Nc2ccc3c(c2)C(=O)N([C@@H](C)CO)C[C@H](C)[C@@H](CN(C)S(=O)(=O)c2ccc(Cl)cc2)OCCCC[C@@H](C)O3)cc1` as the compound, how does the cytotoxicity call read?
**A.** inactive

**Q.** For `C1=C(c2ccccc2)CC(c2ccccc2)=NN=C1c1ccccc1`, which cytotoxicity call is on record?
**A.** inactive

**Q.** How did the cytotoxicity call turn out when `COc1ccc(S(=O)(=O)N(C)C[C@@H]2Oc3ccc(NC(=O)Cn4cnnn4)cc3CC(=O)N([C@H](C)CO)C[C@H]2C)cc1` was run?
**A.** inactive

**Q.** Which cytotoxicity call does the source give for `COc1ccc(S(=O)(=O)N(C)C[C@@H]2OCCCC[C@@H](C)Oc3ccc(NC(=O)CCC(F)(F)F)cc3C(=O)N([C@H](C)CO)C[C@H]2C)cc1` here?
**A.** inactive

**Q.** Which cytotoxicity call does the source give for `C=CC[C@@H](CC(=O)N[C@@H](CO)Cc1ccccc1)C(=O)NC[C@H](OC(=O)[C@@H](CC=C)Cc1ccc(F)cc1)c1ccccc1` here?
**A.** inactive

**Q.** Which cytotoxicity call does the source give for `C[C@@H]1CCCCO[C@@H](CN(C)Cc2ccc3c(c2)OCO3)[C@@H](C)CN([C@@H](C)CO)C(=O)c2cc(NC(=O)C3CCCCC3)ccc2O1` here?
**A.** inactive

**Q.** `C[C@@H]1CCCCO[C@@H](CN(C)Cc2ccc3c(c2)OCO3)[C@@H](C)CN([C@H](C)CO)C(=O)c2cc(NC(=O)Nc3cccc4ccccc34)ccc2O1` was tested. Which cytotoxicity call did it give?
**A.** inactive

**Q.** `Cc1ccc(S(=O)(=O)N(C)C[C@H]2OCCCC[C@H](C)Oc3ccc(NS(=O)(=O)c4ccc(F)cc4)cc3C(=O)N([C@H](C)CO)C[C@H]2C)cc1` was tested. Which cytotoxicity call did it give?
**A.** inactive

**Q.** `Cc1nc(N)sc1-c1ccnc(Nc2ccc(N3CCOCC3)cc2)n1` was tested. Which cytotoxicity call did it give?
**A.** active

**Q.** For `C[C@H](CO)N1C[C@H](C)[C@H](CN(C)Cc2ccc3c(c2)OCO3)Oc2ccc(NC(=O)Nc3cccc4ccccc34)cc2C1=O`, which cytotoxicity call is on record?
**A.** inactive

**Q.** With `O=C(C[C@@H]1C[C@H]2c3cc(NC(=O)Nc4ccccc4F)ccc3O[C@H]2[C@H](CO)O1)NCc1ccc(Oc2ccccc2)cc1` as the compound, how does the cytotoxicity call read?
**A.** inactive

**Q.** Which cytotoxicity call does the source give for `CC(C)NC(=O)N(C)C[C@@H]1Oc2cc(C#Cc3cccc(F)c3)ccc2S(=O)(=O)N([C@H](C)CO)C[C@H]1C` here?
**A.** inactive

**Q.** For `COCC(=O)N1C[C@@H](C)[C@@H](OC)CN(C)C(=O)c2ccc(NC(=O)c3cc(C)on3)cc2OC[C@@H]1C`, which cytotoxicity call is on record?
**A.** inactive

**Q.** Which cytotoxicity call does the source give for `Cc1ccc(S[C@]2(C(=O)NCC(C)C)CC(=O)N(Cc3ccccc3C(F)(F)F)[C@@H]2c2ccc(CO)cc2)cc1` here?
**A.** inactive

**Q.** `COc1cccc(NC(=O)N(C)C[C@H]2Oc3ncc(C#Cc4ccncc4)cc3C(=O)N([C@H](C)CO)C[C@H]2C)c1` was tested. Which cytotoxicity call did it give?
**A.** active

**Q.** How did the cytotoxicity call turn out when `C[C@H]1CN([C@@H](C)CO)C(=O)c2cccc(NC(=O)c3ccncc3)c2O[C@H]1CN(C)S(=O)(=O)c1ccccc1` was run?
**A.** inactive

**Q.** Which cytotoxicity call does the source give for `C[C@H]1CN([C@@H](C)CO)C(=O)CCCn2cc(nn2)CO[C@@H]1CN(C)S(=O)(=O)c1ccc(-n2cccn2)cc1` here?
**A.** inactive

**Q.** With `COCC(=O)Nc1ccc2c(c1)C(=O)N(C)[C@@H]1CC[C@@H](CC(=O)NCc3ccc(OC)cc3)O[C@H]1CO2` as the compound, how does the cytotoxicity call read?
**A.** inactive

**Q.** With `CO[C@H]1CN(C)C(=O)c2ccc(NS(C)(=O)=O)cc2OC[C@H](C)N(C(=O)c2ccc3c(c2)OCO3)C[C@H]1C` as the compound, how does the cytotoxicity call read?
**A.** inactive

**Q.** For `Cc1ccc(S(=O)(=O)Nc2ccc3c(c2)CC(=O)N([C@H](C)CO)C[C@H](C)[C@H](CN(C)Cc2ccc(C(F)(F)F)cc2)O3)cc1`, which cytotoxicity call is on record?
**A.** active

**Q.** With `C[C@@H]1CCCCO[C@H](CN(C)Cc2ccncc2)[C@@H](C)CN([C@H](C)CO)C(=O)c2cc(NC(=O)Nc3ccc4c(c3)OCO4)ccc2O1` as the compound, how does the cytotoxicity call read?
**A.** inactive

**Q.** Which cytotoxicity call does the source give for `C[C@H]1CN([C@@H](C)CO)C(=O)Cc2cc(NC(=O)Nc3ccc4c(c3)OCO4)ccc2O[C@@H]1CN(C)Cc1ccc(C(=O)Nc2ccccc2N)cc1` here?
**A.** inactive

**Q.** `CC(C)NC(=O)c1cccc2cccc(Sc3ccccc3)c12` was tested. Which cytotoxicity call did it give?
**A.** inactive

**Q.** How did the cytotoxicity call turn out when `C[C@@H]1CN([C@@H](C)CO)S(=O)(=O)c2ccc(C#CC(C)(C)O)cc2O[C@H]1CN(C)Cc1ccncc1` was run?
**A.** inactive

**Q.** `COc1ccc(NC(=O)N(C)C[C@H]2OCCCC[C@H](C)Oc3ccc(NC(=O)Nc4ccc(F)cc4)cc3C(=O)N([C@@H](C)CO)C[C@H]2C)cc1` was tested. Which cytotoxicity call did it give?
**A.** inactive

**Q.** Which cytotoxicity call does the source give for `Cc1ccc(S(=O)(=O)N(C)C[C@@H]2Oc3ccc(NS(C)(=O)=O)cc3C(=O)N([C@H](C)CO)C[C@@H]2C)cc1` here?
**A.** inactive

**Q.** How did the cytotoxicity call turn out when `COc1ccc(S(=O)(=O)Nc2ccc3c(c2)C(=O)N([C@H](C)CO)C[C@@H](C)[C@@H](CN(C)C(=O)C2CCCCC2)OCCCC[C@H](C)O3)cc1` was run?
**A.** inactive

**Q.** How did the cytotoxicity call turn out when `COc1ccc(S(=O)(=O)N(C)C[C@@H]2Oc3ccc(NC(=O)NC(C)C)cc3CC(=O)N([C@H](C)CO)C[C@H]2C)cc1` was run?
**A.** inactive

**Q.** How did the cytotoxicity call turn out when `C[C@@H]1CCCCO[C@@H](CN(C)C(=O)C2CCCCC2)[C@H](C)CN([C@@H](C)CO)C(=O)c2cc(NS(=O)(=O)c3ccc(F)cc3)ccc2O1` was run?
**A.** inactive

**Q.** For `Cc1cccc(C(=O)NN)c1`, which cytotoxicity call is on record?
**A.** inactive

**Q.** `C[C@@H]1CCCCO[C@H](CN(C)C(=O)Nc2ccc(F)cc2)[C@H](C)CN([C@H](C)CO)C(=O)c2cc(NC(=O)Nc3ccc(C(F)(F)F)cc3)ccc2O1` was tested. Which cytotoxicity call did it give?
**A.** inactive

**Q.** `C[C@H]1CCCCO[C@@H](CN(C)C(=O)Nc2cccc3ccccc23)[C@@H](C)CN([C@@H](C)CO)C(=O)c2cc(NS(=O)(=O)c3ccc(Cl)cc3)ccc2O1` was tested. Which cytotoxicity call did it give?
**A.** inactive

**Q.** Which cytotoxicity call does the source give for `[N-]=[N+]=Nc1ccccc1[C@@H]1OC(c2ccc(OCCCO)cc2)=N[C@]1(CCS(=O)(=O)c1ccccc1)C(=O)NC[C@@H](O)CO` here?
**A.** inactive

**Q.** Which cytotoxicity call does the source give for `C[C@H](CO)N1C[C@H](C)[C@H](CN(C)Cc2ccc(-c3ccccc3)cc2)Oc2ccc(NC(=O)Nc3ccc(C(F)(F)F)cc3)cc2CC1=O` here?
**A.** active

**Q.** `COc1ccc(NC(=O)Nc2ccc3c(c2)C(=O)N([C@@H](C)CO)C[C@@H](C)[C@@H](CN(C)CC2CCCCC2)OCCCC[C@@H](C)O3)cc1` was tested. Which cytotoxicity call did it give?
**A.** active

**Q.** `C[C@H]1CCCCO[C@H](CN(C)C(=O)NC2CCCCC2)[C@@H](C)CN([C@@H](C)CO)C(=O)c2cc(NS(=O)(=O)c3ccc(Cl)cc3)ccc2O1` was tested. Which cytotoxicity call did it give?
**A.** inactive

**Q.** How did the cytotoxicity call turn out when `C[C@@H]1CN([C@H](C)CO)C(=O)c2cc(-c3cncnc3)cnc2O[C@@H]1CN(C)C(=O)CN1CCOCC1` was run?
**A.** inactive

**Q.** With `COc1cc(C=CC(=O)O)cc(OC)c1OC` as the compound, how does the cytotoxicity call read?
**A.** inactive

**Q.** How did the cytotoxicity call turn out when `Cl.N=C(N)NC(=N)NCCc1ccccc1` was run?
**A.** inactive

**Q.** How did the cytotoxicity call turn out when `Cc1ccc(OCc2ccc(Cl)cc2)c(C(C)(C)C)c1` was run?
**A.** inactive

**Q.** `C[C@@H]1O[C@@H](O[C@H]2[C@H](OC(=O)[C@]34CCC(C)(C)C[C@H]3C3=CC[C@H]5[C@@]6(C)CC[C@H](O[C@@H]7O[C@H](CO)[C@@H](O)[C@H](O)[C@H]7O)C(C)(C)[C@@H]6CC[C@@]5(C)[C@]3(C)C[C@H]4O)OC[C@H](O)[C@@H]2O)[C@H](O)[C@H](O[C@@H]2OC[C@H](O)[C@H](O)[C@H]2O)[C@H]1O[C@@H]1OC[C@@H](O)[C@H](O[C@@H]2OC[C@H](O)[C@H](O)[C@H]2O)[C@H]1O` was tested. Which cytotoxicity call did it give?
**A.** active

**Q.** How did the cytotoxicity call turn out when `C[C@@H]1CN([C@@H](C)CO)C(=O)Cc2cc(NC(=O)Cc3ccccc3)ccc2O[C@@H]1CN(C)Cc1ccc(Oc2ccccc2)cc1` was run?
**A.** active

**Q.** With `C[C@@H]1CN([C@H](C)CO)C(=O)c2cc(NC(=O)CCN3CCOCC3)ccc2O[C@@H]1CN(C)S(=O)(=O)c1ccc(F)cc1` as the compound, how does the cytotoxicity call read?
**A.** inactive

**Q.** For `C[C@@H]1CCCCO[C@@H](CN(C)Cc2ccncc2)[C@@H](C)CN([C@@H](C)CO)C(=O)c2cc(NC(=O)Nc3ccc(F)cc3)ccc2O1`, which cytotoxicity call is on record?
**A.** inactive

**Q.** `C[C@H]1CN([C@@H](C)CO)C(=O)c2cc(NC(=O)CCN3CCOCC3)ccc2O[C@@H]1CN(C)Cc1ccc(C(=O)O)cc1` was tested. Which cytotoxicity call did it give?
**A.** inactive

**Q.** How did the cytotoxicity call turn out when `Cc1noc(C)c1S(=O)(=O)N(C)C[C@H]1Oc2ccc(NC(=O)C3CCCCC3)cc2CC(=O)N([C@@H](C)CO)C[C@H]1C` was run?
**A.** inactive

**Q.** Which cytotoxicity call does the source give for `COCC(=O)N(C)C[C@@H]1Oc2cc(-c3ccc(C#N)cc3)ccc2S(=O)(=O)N([C@H](C)CO)C[C@@H]1C` here?
**A.** inactive

**Q.** How did the cytotoxicity call turn out when `CC(C)(C)[S@@+]([O-])N1Cc2cc(C(=O)NCc3ccc4c(c3)OCO4)nc(-c3ccc(-c4ccccc4)cc3)c2[C@H]1CCO` was run?
**A.** inactive

**Q.** How did the cytotoxicity call turn out when `CCNC(=O)c1cc2c(c(-c3cccc(-c4cccc(F)c4)c3)n1)[C@H](CCO)N([S@@](=O)C(C)(C)C)C2` was run?
**A.** active

**Q.** Which cytotoxicity call does the source give for `COCC#Cc1cnc2c(c1)C(=O)N([C@H](C)CO)C[C@@H](C)[C@H](CN(C)C(=O)c1cnccn1)O2` here?
**A.** inactive

**Q.** `C[C@@H]1CCCCO[C@@H](CN(C)C(=O)Nc2ccc(C(F)(F)F)cc2)[C@H](C)CN([C@H](C)CO)C(=O)c2cc(NS(=O)(=O)c3ccccc3)ccc2O1` was tested. Which cytotoxicity call did it give?
**A.** active

**Q.** Which cytotoxicity call does the source give for `CC(C)(C)S(=O)N1Cc2cc(C(=O)Nc3ccc(-c4ccccc4)cc3)nc(-c3cccc(-c4cccc(F)c4)c3)c2[C@@H]1CCO` (some centres not stated) here?
**A.** active

**Q.** With `C[C@H](CO)N1C[C@H](C)[C@@H](CN(C)Cc2ccc(C(=O)O)cc2)OCc2ccccc2-c2c(n(C)c3ccccc23)C1=O` as the compound, how does the cytotoxicity call read?
**A.** inactive
